The values below come from PubChem BioAssay (Tox21).

The target in experiment [1] is Thyrotropin-releasing hormone receptor (Homo sapiens) (UniProt P34981). Kind of experiment: qHTS assay to identify small molecule antagonists of the thyrotropin-releasing hormone receptor (TRHR) signaling pathway (AID 1346877; active = well fitted inhibition curve with a large enough effect in the repeat runs, not every such curve was filed as active; note: series mostly up to about 51 µM). The method in brief: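 HEK293/TRHR cells, 18 h, 37 °C; Ca2+ dye 2 h; cpd 5 min RT; TRH 1 nM final; fluorescence read 3 min, 1 s intervals; 15 concs, triplicate.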
Chain of Thyrotropin-releasing hormone receptor (Homo sapiens) (P34981 whole entry, looked up): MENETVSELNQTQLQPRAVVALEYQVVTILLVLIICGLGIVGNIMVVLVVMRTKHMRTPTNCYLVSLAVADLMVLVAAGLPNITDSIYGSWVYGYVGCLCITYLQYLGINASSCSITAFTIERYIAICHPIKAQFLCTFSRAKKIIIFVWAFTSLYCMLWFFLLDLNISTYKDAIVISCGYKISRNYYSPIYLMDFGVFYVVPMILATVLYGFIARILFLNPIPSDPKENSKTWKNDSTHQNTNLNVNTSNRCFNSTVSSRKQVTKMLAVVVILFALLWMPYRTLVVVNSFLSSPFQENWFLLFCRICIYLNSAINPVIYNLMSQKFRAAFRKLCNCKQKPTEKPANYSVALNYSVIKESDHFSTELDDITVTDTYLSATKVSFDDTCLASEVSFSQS
For orientation: qHTS replaces the single test concentration by a dilution series.

The target is the same in experiment [2]. Description: qHTS assay to identify small molecule agonists of the thyrotropin-releasing hormone receptor (TRHR) signaling pathway (AID 1346891; calls by dose curve;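 note: HEK293 cells expressing TRHR with calcium dye readout; series mostly up to about 58 µM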). The method in brief: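 HEK293/TRHR cells, 1500 per well, 18 h 37 °C; Ca dye 2 h 37 °C; pin-tool compound addition (agonist mode); kinetic fluorescence 3 min, 1 s reads; 15 concentrations, triplicate.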
The nature of experiment [3]: Human pregnane X receptor (PXR) small molecule agonists, qHTS cell viability counter screen (AID 1346977). Note: nearly all actives have a fitted effect of over 50% in size. The method in brief:
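Fluorescence read-out (CellTiter-Fluor) of viability in PXR-Luc HepG2 cells, multiplexed with the luciferase agonist read. Compounds in DMSO added after 5hr plating; 24hr total exposure at 37C, 5% CO2.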

The nature of experiment [4]: Caspase-3/7 induction in HepG2 cells by small molecules, qHTS assay (AID 1346978). Note: nearly all actives have a fitted effect of over 15% in size. The method in brief:
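Wild-type HepG2 cells (2,000/well) were settled 5 h at 37 C, 5% CO2, then exposed to compounds in DMSO for 17 h. Caspase-3/7 activity was read by luminescence 30 min after adding Caspase-Glo 3/7 reagent at room temperature.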

Experiment [5] can be described thus: Caspase-3/7 induction in CHO-K1 cells by small molecules, qHTS cell viability counter screen (AID 1346979). Note: nearly all actives have a fitted effect of over 35% in size. The essentials: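 CHO-K1 wt, 1,500 cells/well; 5hr pre-incubation 37C/5% CO2; compound pin transfer (DMSO); 16hr exposure; CellTiter-Fluor added, 1hr, fluorescence read.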
A short description of experiment [6]: Caspase-3/7 induction in CHO-K1 cells by small molecules, qHTS assay (AID 1346980). Note: nearly all actives have a fitted effect of over 15% in size. The essentials: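 Wild-type cells were seeded at 1,500 per well and settled 5 hr at 37 C, 5% CO2, then exposed to DMSO-dissolved compounds for 17 hr. Caspase-Glo 3/7 reagent was added, and luminescence was read after 30min at room temperature.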
Experiment [7] can be described thus: Caspase-3/7 induction in HepG2 cells by small molecules, qHTS cell viability counter screen (AID 1346981). Note: series mostly up to about 92 µM; nearly all actives have a fitted effect of over 30% in size. The method in brief:
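Fluorescence read-out of live-cell protease activity (CellTiter-Fluor) after 1 hr with reagent. This was measured in the same wells as the caspase-3/7 luminescence, on HepG2 cells exposed to DMSO-dissolved compounds for 16 hr at 37 C.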

The target of experiment [8] is Nuclear receptor subfamily 1 group I member 2 (Homo sapiens) (UniProt O75469). Kind of experiment: Human pregnane X receptor (PXR) small molecule agonists, qHTS assay (AID 1346982). Note: nearly all actives have a fitted effect of over 35% in size. Note: potency is the fitted concentration of half-maximal effect. The essentials: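 HepG2 PXR-Luc reporter line, 5% charcoal-stripped FBS; 5 hr pre-incubation, compound (DMSO) 24 hr at 37 C/5% CO2; ONE-Glo 30 min RT; luminescence read-out.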
Chain of Nuclear receptor subfamily 1 group I member 2 (Homo sapiens) (O75469 whole entry, looked up): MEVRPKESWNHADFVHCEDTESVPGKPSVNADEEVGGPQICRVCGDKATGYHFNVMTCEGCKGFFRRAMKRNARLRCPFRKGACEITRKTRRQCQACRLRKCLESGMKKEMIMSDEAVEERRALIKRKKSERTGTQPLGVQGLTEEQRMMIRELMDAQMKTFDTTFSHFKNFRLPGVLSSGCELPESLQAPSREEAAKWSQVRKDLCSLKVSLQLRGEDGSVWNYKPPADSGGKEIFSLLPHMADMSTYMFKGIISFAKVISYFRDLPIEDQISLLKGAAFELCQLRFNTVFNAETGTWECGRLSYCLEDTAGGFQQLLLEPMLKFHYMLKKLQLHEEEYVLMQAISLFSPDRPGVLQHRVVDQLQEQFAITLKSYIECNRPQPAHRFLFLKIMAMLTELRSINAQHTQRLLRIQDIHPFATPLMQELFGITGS
Experiment [9] deals with Cytochrome P450 2D6 (Homo sapiens) (UniProt P10635). Description: Cytochrome P450 Family 2 Subfamily D Member 6 (CYP2D6) small molecule antagonists: luciferase reporter qHTS assay (AID 1671196). Note: series mostly up to about 120 µM; nearly all actives have a fitted effect of over 50% in size. The method in brief:
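Luminogenic proluciferin substrate, CYP2D6 enzyme; 10 min RT preincubation with compound, NADPH regeneration system added, 1 h RT. Stop/detection reagent, 20 min RT, luminescence read (RLU). Signal proportional to CYP activity.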

The target in experiment [10] is Cytochrome P450 2C19 (Homo sapiens) (UniProt P33261). Kind of experiment: Cytochrome P450 Family 2 Subfamily C Member 19 (CYP2C19) small molecule antagonists: luciferase reporter qHTS assay (AID 1671197). Note: nearly all actives have a fitted effect of over 65% in size. Note: potency is the fitted concentration of half-maximal effect. The method in brief: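 CYP2C19 P450-Glo, 1536-well qHTS. Cpd + enzyme/proluciferin substrate 10 min RT; + NADPH regen, 37C 1 h; stop with luciferin detection reagent, 20 min RT, luminescence (RLU). Pos ctrl ketoconazole.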
Chain of Cytochrome P450 2C19 (Homo sapiens) (P33261 whole entry, looked up): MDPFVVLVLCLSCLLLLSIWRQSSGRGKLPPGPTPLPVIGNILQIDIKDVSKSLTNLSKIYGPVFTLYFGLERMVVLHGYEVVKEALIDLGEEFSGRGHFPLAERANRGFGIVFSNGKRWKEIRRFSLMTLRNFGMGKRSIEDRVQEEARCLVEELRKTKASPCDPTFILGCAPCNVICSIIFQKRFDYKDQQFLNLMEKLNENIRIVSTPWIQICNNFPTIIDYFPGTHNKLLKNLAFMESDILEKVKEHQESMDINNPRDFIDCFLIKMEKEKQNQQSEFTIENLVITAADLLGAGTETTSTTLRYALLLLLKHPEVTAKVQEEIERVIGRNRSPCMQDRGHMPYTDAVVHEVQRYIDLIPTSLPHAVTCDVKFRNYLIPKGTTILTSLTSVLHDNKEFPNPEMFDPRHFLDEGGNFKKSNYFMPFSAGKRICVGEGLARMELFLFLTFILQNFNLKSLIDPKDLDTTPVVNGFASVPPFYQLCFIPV
For orientation: In a reporter assay the amount or activity of a reporter protein is the signal.

Experiment [11] concerns the target Cytochrome P450 2C9 (Homo sapiens) (UniProt P11712). Kind of experiment: Cytochrome P450 Family 2 Subfamily C Member 9 (CYP2C9) small molecule antagonists: luciferase reporter qHTS assay (AID 1671198). Note: series mostly up to about 120 µM; nearly all actives have a fitted effect of over 50% in size. The essentials:
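CYP2C9 activity was measured with a P450-Glo proluciferin substrate. Enzyme–substrate mix was held with compound for 10 min at room temperature, then NADPH regeneration solution was added for 1 h at 37C. Luciferin product was read as luminescence.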

Experiment [12] has as its target Voltage-gated inwardly rectifying potassium channel KCNH2 (Homo sapiens) (UniProt Q12809). Kind of experiment: Human Ether-a-go-go-Related Gene (hERG) channel small molecule antagonists: fluorescence cell-based qHTS assay (AID 1671200).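 Note: hERG-expressing U2OS cells given a thallium stimulus after FluxOR II dye loading; series mostly up to about 77 µM; nearly all actives have a fitted effect of over 50% in size.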 The method in brief: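 Read-out: thallium influx as a surrogate for potassium, tracked as fluorescence (480 nm ex/540 nm em) every second for 2 min after Stimulus Buffer addition in dye-loaded hERG-U2OS cells.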
For orientation: Block of hERG is tested as a sign of cardiac risk.

The target of experiment [13] is Cytochrome P450 1A2 (Homo sapiens) (UniProt P05177). Description: Cytochrome P450 Family 1 Subfamily A Member 2 (CYP1A2) small molecule antagonists: luciferase reporter qHTS assay (AID 1671199). Note: nearly all actives have a fitted effect of over 50% in size. Note: potency is the fitted concentration of half-maximal effect. The essentials: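 Luminescence readout (relative luminescence units) after luciferin detection reagent, 20 min RT. Preceded by 1 h room-temperature CYP1A2 reaction with NADPH regeneration solution following 10 min compound preincubation with enzyme and proluciferin substrate. Furafylline positive control.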
Chain of Cytochrome P450 1A2 (Homo sapiens) (P05177 whole entry, looked up): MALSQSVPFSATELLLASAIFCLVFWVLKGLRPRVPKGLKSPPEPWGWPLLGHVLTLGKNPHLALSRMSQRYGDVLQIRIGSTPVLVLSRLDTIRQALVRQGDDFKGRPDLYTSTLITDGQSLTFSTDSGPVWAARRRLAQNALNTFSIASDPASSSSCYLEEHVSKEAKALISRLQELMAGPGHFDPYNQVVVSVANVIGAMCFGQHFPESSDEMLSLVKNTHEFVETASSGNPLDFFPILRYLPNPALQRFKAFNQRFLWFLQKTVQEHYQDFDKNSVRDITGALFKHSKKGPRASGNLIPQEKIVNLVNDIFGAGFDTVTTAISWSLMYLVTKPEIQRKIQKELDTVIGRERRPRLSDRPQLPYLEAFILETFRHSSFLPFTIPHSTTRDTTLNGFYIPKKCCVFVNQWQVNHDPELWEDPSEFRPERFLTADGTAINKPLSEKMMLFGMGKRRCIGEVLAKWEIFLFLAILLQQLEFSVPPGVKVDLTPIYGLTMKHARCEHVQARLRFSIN

In experiment [14] the target is Cytochrome P450 3A4 (Homo sapiens) (UniProt P08684). Kind of experiment: Cytochrome P450 Family 3 Subfamily A Member 4 (CYP3A4) small molecule antagonists: luciferase reporter qHTS assay (AID 1671201). Note: nearly all actives have a fitted effect of over 50% in size. Note: potency is the fitted concentration of half-maximal effect. The essentials: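 Luminescent readout (RLU) proportional to CYP3A4 activity, from luciferin generated off a proluciferin substrate. Enzyme–substrate mix plus compound 10 min at room temp, NADPH regeneration 1 h, detection reagent 20 min.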
Chain of Cytochrome P450 3A4 (Homo sapiens) (P08684 whole entry, looked up): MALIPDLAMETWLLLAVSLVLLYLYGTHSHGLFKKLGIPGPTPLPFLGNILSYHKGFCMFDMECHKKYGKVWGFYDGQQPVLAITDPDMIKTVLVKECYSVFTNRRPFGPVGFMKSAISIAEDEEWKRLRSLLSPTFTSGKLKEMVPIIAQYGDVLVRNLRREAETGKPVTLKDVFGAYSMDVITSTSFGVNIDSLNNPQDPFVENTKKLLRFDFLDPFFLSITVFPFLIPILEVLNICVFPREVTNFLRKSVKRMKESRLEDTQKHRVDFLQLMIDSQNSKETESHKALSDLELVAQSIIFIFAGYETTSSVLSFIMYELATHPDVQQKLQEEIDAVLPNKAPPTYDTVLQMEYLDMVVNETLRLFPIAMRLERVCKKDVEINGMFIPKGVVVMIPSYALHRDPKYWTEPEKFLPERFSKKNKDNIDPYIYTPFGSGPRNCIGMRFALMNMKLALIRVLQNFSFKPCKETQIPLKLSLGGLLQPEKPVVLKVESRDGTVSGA

The target in experiment [15] is Nuclear receptor subfamily 1 group I member 2 (Rattus norvegicus) (UniProt Q9R1A7). Description: Rat pregnane X receptor (rPXR) activation by small molecules, qHTS assay (AID 1346983). Note: nearly all actives have a fitted effect of over 20% in size. The conditions noted are these: rPXR luciferase reporter cells, One-Glo luminescence, 24 h; max activation: hits give high values. The method in brief:
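Cell-based rPXR luciferase reporter assay, 2,000 cells per well, rested 5hr at 37 C before compound addition in DMSO, then 24 hr at 37 C. One-Glo reagent was added and luminescence read after 30 min at room temperature.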

The target of experiment [16] is Nuclear receptor subfamily 1 group I member 2 (Homo sapiens) (UniProt O75469). Description: CYP3A4 induction through human pregnane X receptor (PXR) by small molecules, qHTS assay (AID 1346984). Note: nearly all actives have a fitted effect of over 40% in size. The method in brief:
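HepG2-derived DPX-2 line carrying PXR plus a CYP3A4-promoter luciferase reporter; cells plated 5 hr, compound-exposed 24 hr at 37C. CYP3A4 activity probed with 3uM (final) Luciferin-IPA for 3hr, then luciferase read after One-Glo.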

Experiment [17] has the same target. Description: Human pregnane X receptor (PXR) activation by small molecules, qHTS assay (AID 1346985). Note: nearly all actives have a fitted effect of over 40% in size. The essentials: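 DPX-2 cells (HepG2 co-transfected with a PXR response element and a CYP3A4-promoter luciferase construct) were seeded at 2,000 per well, rested 5 hr at 37C, then exposed to DMSO-dissolved compounds for 24 hr. Activation was read as luciferase luminescence.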

Each structure is given as a SMILES string. Unmarked numbers belong to inactive results. Records with an inconclusive call do not appear. Calls of active or inactive are those of the source. Unless noted, calls come from the whole dose curve; as a rule, active = well fitted curve in the direction sought with a large enough effect in the repeat runs; inconclusive = weak or mixed curves; inactive = no such curve, though single readings can be large; an effect the other way counts as inactive or inconclusive.
% is set by controls: 0 for no effect and ±100 for the full control effect.

Chain of Cytochrome P450 2C9 (Homo sapiens) (P11712 whole entry, looked up): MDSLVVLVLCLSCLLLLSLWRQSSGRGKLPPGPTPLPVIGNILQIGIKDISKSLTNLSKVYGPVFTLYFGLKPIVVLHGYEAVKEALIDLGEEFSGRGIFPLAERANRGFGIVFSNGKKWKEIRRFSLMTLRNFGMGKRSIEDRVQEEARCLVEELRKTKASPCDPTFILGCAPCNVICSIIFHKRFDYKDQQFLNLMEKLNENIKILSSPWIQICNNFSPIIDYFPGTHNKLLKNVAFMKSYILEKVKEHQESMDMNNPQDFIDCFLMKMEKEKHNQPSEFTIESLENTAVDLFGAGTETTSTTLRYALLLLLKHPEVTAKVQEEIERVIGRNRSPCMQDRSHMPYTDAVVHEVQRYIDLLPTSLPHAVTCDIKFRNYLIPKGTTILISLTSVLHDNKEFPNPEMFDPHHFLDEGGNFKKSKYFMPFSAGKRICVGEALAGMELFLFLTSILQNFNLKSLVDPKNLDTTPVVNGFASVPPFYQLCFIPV
Chain of Voltage-gated inwardly rectifying potassium channel KCNH2 (Homo sapiens) (Q12809 whole entry, looked up): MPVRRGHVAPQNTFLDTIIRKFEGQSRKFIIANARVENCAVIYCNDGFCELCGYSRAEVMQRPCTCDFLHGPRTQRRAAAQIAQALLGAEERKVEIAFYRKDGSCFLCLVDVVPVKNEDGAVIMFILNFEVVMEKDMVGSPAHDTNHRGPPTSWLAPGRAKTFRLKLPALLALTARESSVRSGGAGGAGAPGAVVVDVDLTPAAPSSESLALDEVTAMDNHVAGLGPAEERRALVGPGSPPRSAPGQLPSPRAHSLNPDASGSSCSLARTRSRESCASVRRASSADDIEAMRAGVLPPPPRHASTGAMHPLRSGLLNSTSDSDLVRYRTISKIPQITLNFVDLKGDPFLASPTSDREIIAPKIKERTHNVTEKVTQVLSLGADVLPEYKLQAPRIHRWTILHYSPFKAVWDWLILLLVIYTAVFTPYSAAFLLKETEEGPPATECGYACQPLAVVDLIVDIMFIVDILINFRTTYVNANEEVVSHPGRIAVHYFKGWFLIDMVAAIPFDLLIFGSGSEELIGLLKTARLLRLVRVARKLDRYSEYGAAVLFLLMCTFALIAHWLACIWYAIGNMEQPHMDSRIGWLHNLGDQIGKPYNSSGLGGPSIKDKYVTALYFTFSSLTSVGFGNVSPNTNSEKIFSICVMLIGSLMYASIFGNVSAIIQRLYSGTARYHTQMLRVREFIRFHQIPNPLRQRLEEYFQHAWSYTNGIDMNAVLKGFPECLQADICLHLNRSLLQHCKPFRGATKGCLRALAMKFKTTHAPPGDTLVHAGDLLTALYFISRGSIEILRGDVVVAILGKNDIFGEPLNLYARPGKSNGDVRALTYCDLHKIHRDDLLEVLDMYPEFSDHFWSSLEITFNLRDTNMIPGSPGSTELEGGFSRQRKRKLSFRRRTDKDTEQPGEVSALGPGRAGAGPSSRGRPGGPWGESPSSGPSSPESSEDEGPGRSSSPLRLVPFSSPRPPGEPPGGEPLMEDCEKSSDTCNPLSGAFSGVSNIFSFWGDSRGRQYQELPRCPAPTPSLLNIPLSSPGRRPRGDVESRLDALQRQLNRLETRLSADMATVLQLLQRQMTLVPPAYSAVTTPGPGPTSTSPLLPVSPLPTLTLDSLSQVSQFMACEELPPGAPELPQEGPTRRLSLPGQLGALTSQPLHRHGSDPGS
Chain of Cytochrome P450 2D6 (Homo sapiens) (P10635 whole entry, looked up): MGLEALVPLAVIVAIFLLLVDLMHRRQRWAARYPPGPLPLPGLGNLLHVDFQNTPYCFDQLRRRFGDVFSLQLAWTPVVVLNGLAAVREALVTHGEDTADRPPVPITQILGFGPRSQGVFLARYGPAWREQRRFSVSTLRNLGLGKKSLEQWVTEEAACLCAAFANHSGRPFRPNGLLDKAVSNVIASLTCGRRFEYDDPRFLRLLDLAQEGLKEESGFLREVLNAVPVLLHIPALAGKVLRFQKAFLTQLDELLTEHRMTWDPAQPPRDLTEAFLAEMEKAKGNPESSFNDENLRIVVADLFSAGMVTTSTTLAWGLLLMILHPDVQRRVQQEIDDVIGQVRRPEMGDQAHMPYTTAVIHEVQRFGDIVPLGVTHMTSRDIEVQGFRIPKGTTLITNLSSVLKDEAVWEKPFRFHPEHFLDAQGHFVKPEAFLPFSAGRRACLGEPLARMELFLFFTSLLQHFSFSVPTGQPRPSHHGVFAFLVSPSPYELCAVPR
Chain of Nuclear receptor subfamily 1 group I member 2 (Rattus norvegicus) (Q9R1A7 whole entry, looked up): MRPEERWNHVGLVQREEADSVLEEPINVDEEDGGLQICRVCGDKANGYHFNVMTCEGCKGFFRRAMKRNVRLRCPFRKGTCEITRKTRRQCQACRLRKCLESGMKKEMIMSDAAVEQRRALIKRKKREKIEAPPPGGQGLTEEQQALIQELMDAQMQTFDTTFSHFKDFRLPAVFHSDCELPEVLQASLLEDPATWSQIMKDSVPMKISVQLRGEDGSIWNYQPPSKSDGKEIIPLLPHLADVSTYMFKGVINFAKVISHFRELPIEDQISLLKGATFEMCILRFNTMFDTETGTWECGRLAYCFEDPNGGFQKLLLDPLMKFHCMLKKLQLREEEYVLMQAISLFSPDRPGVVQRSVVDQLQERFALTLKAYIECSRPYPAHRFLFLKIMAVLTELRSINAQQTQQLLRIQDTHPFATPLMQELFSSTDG

`CC[N+](C)(CC)CC`: the outcome in experiment [1], in experiment [3], in experiment [4], in experiment [6] and in experiment [7] was inactive. The Potency entry in experiment [2], in experiment [5], in [8], in [9], in [10] and in experiment [11] was “inactive” each time. For the same compound, the Potency result in [12] is “inactive”.

As to `O=S(=O)(O)c1ccc(Cl)cc1`, the outcome in experiment [1], in [3], in [6] and in experiment [7] was inactive. For the same compound, the Potency entry in [2], in experiment [5], in experiment [8], in experiment [11], in experiment [13] and in [12] was “inactive” in each case. For the same compound, the Potency in experiment [10] is 55.3 µM (active).

As to `CC(C)(C)OC(=O)c1ccccc1C(=O)O`, the outcome in [1], in experiment [3], in experiment [4], in [6] and in experiment [7] was inactive. The Potency result in [2], in [5], in experiment [8], in [9], in [10] and in experiment [13] was “inactive” each time. The Potency result in [12] and in experiment [14] was “inactive” in each case.

As to `N#Cc1ccccc1C#N`, the call in experiment [1], in experiment [3], in [4], in [6] and in experiment [7] was inactive. Besides, the Potency entry in experiment [2], in [5], in experiment [9], in experiment [10], in [11] and in [12] was “inactive” each time. The Potency result in experiment [14] is “inactive”.

Turning to `CC(C)(C)c1ccc(N)cc1`, the call in experiment [1], in experiment [3], in experiment [4], in [6] and in experiment [7] was inactive. Also, the Potency entry in experiment [2], in experiment [5], in experiment [9], in [10], in [13] and in experiment [12] was “inactive” in each case. The Potency in experiment [8] was 68.6 µM (active); in [14] it was 28.3 µM (active).

On to `CC(C)=CCC/C(C)=C\C#N`, for which the outcome in experiment [1], in [3], in [4], in experiment [6] and in experiment [7] was inactive. Moreover, the Potency entry in experiment [2], in experiment [5], in experiment [8], in experiment [9], in experiment [11] and in experiment [12] was “inactive” each time. The Potency in experiment [10] was 39.9 µM (active).

Turning to `COc1cc(OC)cc(OC)c1`, the compound was called inactive in experiment [1], in experiment [3], in [4], in experiment [6], in [7] and in experiment [16]. Further, in experiment [17], the compound was classed as inactive. In addition, the Potency result in experiment [2], in experiment [5], in [9], in [10], in experiment [11] and in experiment [12] was “inactive” throughout. In addition, in experiment [14], the Potency entry was “inactive”. Moreover, the max activation in experiment [15] was -1.98%. The Potency in experiment [13] was 17.4 µM (active).

As for `CC(=O)OC/C=C(/C)CCC=C(C)C`, the outcome in experiment [3], in experiment [4], in experiment [6] and in [7] was inactive. Besides, the Potency entry in experiment [5], in [8], in experiment [10], in [11], in [13] and in experiment [12] was “inactive” each time.
